Measurements from PubChem BioAssay (NCI).
About 79,000 compounds went through this panel and 15% of them were active in at least one assay; those are over-represented in the sample as a whole. Values without a mark were called inactive. The source made the active and inactive calls. No stated cut-off is given here; in the data, active means growth inhibition above about 70%; inactive means the rest.

Columns and labels:
[1] = NCI Yeast Anticancer Drug Screen. Data for the rad50 strain (AID 155);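 further: 0% = growth of vehicle-only cultures of the same strain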; settings: S. cerevisiae rad50 strain growth inhibition, active compounds read high
Outline: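 DNA repair mutant yeast, compound exposure, growth read-out; inhibition is taken relative to vehicle.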

[2] = NCI Yeast Anticancer Drug Screen. Data for the mec2-1 strain (AID 157); settings: S. cerevisiae mec2-1 strain, active compounds read high
Outline: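 Strain: mec2-1 (DNA repair/cell cycle alteration). Compound exposure, then growth measured; inhibition expressed relative to vehicle.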

[3] = NCI Yeast Anticancer Drug Screen. Data for the sgs1 mgt1 strain (AID 161);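 further: 0% = growth of cultures given vehicle only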; settings: S. cerevisiae sgs1 mgt1 strain, active compounds read high
Outline: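 Genetically altered yeast, compound exposure, growth inhibition relative to vehicle.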

[4] = NCI Yeast Anticancer Drug Screen. Data for the cln2 rad14 strain (AID 165);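 further: 0% = growth equal to vehicle treated cultures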; settings: S. cerevisiae cln2 rad14 strain, active compounds read high
Outline: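 Compounds are applied to the cln2 rad14 yeast strain, and growth is then compared with that of vehicle-treated cultures to give inhibition.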

[5] = NCI Yeast Anticancer Drug Screen. Data for the bub3 strain (AID 167); settings: S. cerevisiae bub3 mutant strain, active compounds read high
Outline: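 In this screen, a yeast mutant lacking normal mitotic checkpoint function is challenged with compound. Relative growth versus vehicle gives the inhibition value.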

[6] = NCI Yeast Anticancer Drug Screen. Data for the mlh1 rad18 strain (AID 175); settings: S. cerevisiae mlh1 rad18 strain growth inhibition, active compounds read high
Outline: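 Read-out is yeast growth inhibition, calculated against vehicle-only controls. The compound was applied to a strain engineered with DNA damage repair alterations.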

[7] = at 5.0 µM (retest, dose inferred, filed as 0.5)
[8] = at 50.0 µM (retest, dose inferred, filed as 5.0)

SMILES: CC(=O)c1ccc2c(c1)CC1(C2)Cc2ccccc2C1=O (stereo not given)
- growth inhibition [1, 7]: -5%
- growth inhibition [1, 8]: -16%
- growth inhibition ([1]; at 50.0 µM): -2.15%
- growth inhibition [2, 7]: -1%
- growth inhibition [2, 8]: 0%
- growth inhibition ([2]; at 50.0 µM): 1.15%
- growth inhibition [3, 7]: 11%
- growth inhibition [3, 8]: 24%
- growth inhibition ([3]; at 50.0 µM): 7.8%
- growth inhibition [4, 7]: 2%
- growth inhibition [4, 8]: -13%
- growth inhibition ([4]; at 50.0 µM): -10.6%
- growth inhibition [5, 7]: 25%
- growth inhibition [5, 8]: 84% (active)
- growth inhibition ([5]; at 50.0 µM): 84.3% (active)
- growth inhibition [6, 7]: -4%
- growth inhibition [6, 8]: -9%
- growth inhibition ([6]; at 50.0 µM): 10%

SMILES: CC(C)Cn1cnc2c(SCc3ccccc3[N+](=O)[O-])nc(N)nc21
- growth inhibition [1, 7]: 2%
- growth inhibition [1, 8]: -4%
- growth inhibition ([1]; at 50.0 µM): 90% (active)
- growth inhibition [2, 7]: -4%
- growth inhibition [2, 8]: -2%
- growth inhibition ([2]; at 50.0 µM): 96% (active)
- growth inhibition [3, 7]: 0%
- growth inhibition [3, 8]: -2%
- growth inhibition ([3]; at 50.0 µM): 56%
- growth inhibition [4, 7]: -22%
- growth inhibition [4, 8]: -3%
- growth inhibition ([4]; at 50.0 µM): 82.2% (active)
- growth inhibition [5, 7]: -1%
- growth inhibition [5, 8]: -4%
- growth inhibition ([5]; at 50.0 µM): 96.8% (active)
- growth inhibition [6, 7]: 1%
- growth inhibition [6, 8]: 2%
- growth inhibition ([6]; at 50.0 µM): 84.8% (active)

SMILES: CSC(SC)=C1C(=O)NC(Cc2ccccc2)C1=O (stereo not given)
- growth inhibition [1, 7]: 6%
- growth inhibition [1, 8]: 50%
- growth inhibition ([1]; at 50.0 µM): 80.1% (active)
- growth inhibition [2, 7]: 1%
- growth inhibition [2, 8]: 35%
- growth inhibition ([2]; at 50.0 µM): 36.1%
- growth inhibition [3, 7]: 0%
- growth inhibition [3, 8]: 66%
- growth inhibition ([3]; at 50.0 µM): 71.8% (active)
- growth inhibition [4, 7]: 2%
- growth inhibition [4, 8]: 24%
- growth inhibition ([4]; at 50.0 µM): 37.5%
- growth inhibition [5, 7]: 1%
- growth inhibition [5, 8]: 34%
- growth inhibition ([5]; at 50.0 µM): 50.3%
- growth inhibition [6, 7]: 5%
- growth inhibition [6, 8]: 68%
- growth inhibition ([6]; at 50.0 µM): 83% (active)

SMILES: C=C(C)C(CC=C(C)C)Cc1c(O)cc(OC)c2c1OC(c1ccc(O)cc1O)C(O)C2=O (stereo not given)
- growth inhibition [1, 7]: 29%
- growth inhibition [1, 8]: 22%
- growth inhibition ([1]; at 50.0 µM): 34.1%
- growth inhibition [2, 7]: 27%
- growth inhibition [2, 8]: 28%
- growth inhibition ([2]; at 50.0 µM): 23.4%
- growth inhibition [3, 7]: -23%
- growth inhibition [3, 8]: 42%
- growth inhibition ([3]; at 50.0 µM): 55.2%
- growth inhibition [4, 7]: 19%
- growth inhibition [4, 8]: 32%
- growth inhibition ([4]; at 50.0 µM): 43.9%
- growth inhibition [5, 7]: -5%
- growth inhibition [5, 8]: 38%
- growth inhibition ([5]; at 50.0 µM): 57%
- growth inhibition [6, 7]: 24%
- growth inhibition [6, 8]: 23%
- growth inhibition ([6]; at 50.0 µM): 85.3% (active)

SMILES: CCOC(=O)/C(=C\c1cccc([N+](=O)[O-])c1)C(C)=O
- growth inhibition [1, 7]: 36%
- growth inhibition [1, 8]: 98% (active)
- growth inhibition ([1]; at 50.0 µM): 93.2% (active)
- growth inhibition [2, 7]: 24%
- growth inhibition [2, 8]: 99% (active)
- growth inhibition ([2]; at 50.0 µM): 94.8% (active)
- growth inhibition [3, 7]: 33%
- growth inhibition [3, 8]: 99% (active)
- growth inhibition ([3]; at 50.0 µM): 93.2% (active)
- growth inhibition [4, 7]: 27%
- growth inhibition [4, 8]: 98% (active)
- growth inhibition ([4]; at 50.0 µM): 90.5% (active)
- growth inhibition [5, 7]: 62%
- growth inhibition [5, 8]: 99% (active)
- growth inhibition ([5]; at 50.0 µM): 92% (active)
- growth inhibition [6, 7]: 41%
- growth inhibition [6, 8]: 99% (active)
- growth inhibition ([6]; at 50.0 µM): 92.3% (active)

SMILES: Clc1ccccc1C=Nc1cccc2ccccc12
- growth inhibition [1, 7]: -10%
- growth inhibition [1, 8]: -24%
- growth inhibition ([1]; at 50.0 µM): 22.4%
- growth inhibition [2, 7]: -14%
- growth inhibition [2, 8]: -17%
- growth inhibition ([2]; at 50.0 µM): 32.4%
- growth inhibition [3, 7]: -9%
- growth inhibition [3, 8]: -1%
- growth inhibition ([3]; at 50.0 µM): 27.1%
- growth inhibition [4, 7]: 18%
- growth inhibition [4, 8]: 8%
- growth inhibition ([4]; at 50.0 µM): 13.9%
- growth inhibition [5, 7]: 13%
- growth inhibition [5, 8]: -3%
- growth inhibition ([5]; at 50.0 µM): 35.8%
- growth inhibition [6, 7]: -33%
- growth inhibition [6, 8]: -54%
- growth inhibition ([6]; at 50.0 µM): 23.4%

SMILES: CN(C)C=Nc1ccc2nonc2c1
- growth inhibition [1, 7]: 15%
- growth inhibition [1, 8]: 24%
- growth inhibition ([1]; at 50.0 µM): 10.2%
- growth inhibition [2, 7]: -15%
- growth inhibition [2, 8]: -7%
- growth inhibition ([2]; at 50.0 µM): -3.55%
- growth inhibition [3, 7]: 12%
- growth inhibition [3, 8]: 16%
- growth inhibition ([3]; at 50.0 µM): 3.4%
- growth inhibition [4, 7]: 19%
- growth inhibition [4, 8]: 23%
- growth inhibition ([4]; at 50.0 µM): 7.8%
- growth inhibition [5, 7]: 15%
- growth inhibition [5, 8]: 13%
- growth inhibition ([5]; at 50.0 µM): 4.1%
- growth inhibition [6, 7]: 8%
- growth inhibition [6, 8]: 10%
- growth inhibition ([6]; at 50.0 µM): 0.9%

SMILES: CCOC(=O)C(NC(C)=O)[CH](c1ccccc1)[Sn]([Cl])([c]1ccccc1)[c]1ccccc1 (stereo not given)
- growth inhibition [1, 7]: -7%
- growth inhibition [1, 8]: -13%
- growth inhibition ([1]; at 50.0 µM): 59.4%
- growth inhibition [2, 7]: -1%
- growth inhibition [2, 8]: -12%
- growth inhibition ([2]; at 50.0 µM): 65.7%
- growth inhibition [3, 7]: -8%
- growth inhibition [3, 8]: -5%
- growth inhibition ([3]; at 50.0 µM): 64.7%
- growth inhibition [4, 7]: -22%
- growth inhibition [4, 8]: -2%
- growth inhibition ([4]; at 50.0 µM): 49.1%
- growth inhibition [5, 7]: -14%
- growth inhibition [5, 8]: 12%
- growth inhibition ([5]; at 50.0 µM): 37.4%
- growth inhibition [6, 7]: 1%
- growth inhibition [6, 8]: 1%
- growth inhibition ([6]; at 50.0 µM): 60.5%

SMILES: Nc1ccccc1SC(/C=C/NNC1=NC(c2ccccc2)C(c2ccccc2)=NN1)c1ccccc1 (stereo not given)
- growth inhibition [1, 7]: 43%
- growth inhibition [1, 8]: 43%
- growth inhibition ([1]; at 50.0 µM): 93% (active)
- growth inhibition [2, 7]: 7%
- growth inhibition [2, 8]: 7%
- growth inhibition ([2]; at 50.0 µM): 93% (active)
- growth inhibition [3, 7]: 19%
- growth inhibition [3, 8]: 19%
- growth inhibition ([3]; at 50.0 µM): 91.5% (active)
- growth inhibition [4, 7]: 29%
- growth inhibition [4, 8]: 29%
- growth inhibition ([4]; at 50.0 µM): 91.7% (active)
- growth inhibition [5, 7]: 30%
- growth inhibition [5, 8]: 30%
- growth inhibition ([5]; at 50.0 µM): 93.3% (active)
- growth inhibition [6, 7]: 11%
- growth inhibition [6, 8]: 11%
- growth inhibition ([6]; at 50.0 µM): 91.8% (active)

SMILES: S=C(S)NCCN1CCNC1=S
- growth inhibition [1, 7]: 10%
- growth inhibition [1, 8]: 76% (active)
- growth inhibition ([1]; at 50.0 µM): 60.4%
- growth inhibition [2, 7]: 5%
- growth inhibition [2, 8]: 50%
- growth inhibition ([2]; at 50.0 µM): 60.9%
- growth inhibition [3, 7]: 5%
- growth inhibition [3, 8]: 64%
- growth inhibition ([3]; at 50.0 µM): 80% (active)
- growth inhibition [4, 7]: 2%
- growth inhibition [4, 8]: 18%
- growth inhibition ([4]; at 50.0 µM): -5.05%
- growth inhibition [5, 7]: 14%
- growth inhibition [5, 8]: 95% (active)
- growth inhibition ([5]; at 50.0 µM): 63.8%
- growth inhibition [6, 7]: 7%
- growth inhibition [6, 8]: 78% (active)
- growth inhibition ([6]; at 50.0 µM): 77.1% (active)
